Potency and activity change, negative = inhibition data for 40 compounds are collected here from PubChem BioAssay (Tox21).

“And” between values parts separate entries of the source, which are not always exact repeats. Equal values may be shown once. Inconclusive results are not listed. A call without a number means that no potency is given here. Some structures have more than one record in an assay (separate samples or runs), and their calls can disagree. The source made the active and inactive calls. Calls come from the whole dose curve; as a rule, active = well fitted inhibition curve with a large enough effect in the signal ratio in the repeat runs, with a control signal flat; inconclusive = weak or mixed curves, or effect the other way; inactive = flat fitted curve, though single readings scatter; the % refers to the signal ratio.
Potency is the fitted concentration of half-maximal effect.

D(2) dopamine receptor (Homo sapiens), sequence (P14416 whole entry, looked up): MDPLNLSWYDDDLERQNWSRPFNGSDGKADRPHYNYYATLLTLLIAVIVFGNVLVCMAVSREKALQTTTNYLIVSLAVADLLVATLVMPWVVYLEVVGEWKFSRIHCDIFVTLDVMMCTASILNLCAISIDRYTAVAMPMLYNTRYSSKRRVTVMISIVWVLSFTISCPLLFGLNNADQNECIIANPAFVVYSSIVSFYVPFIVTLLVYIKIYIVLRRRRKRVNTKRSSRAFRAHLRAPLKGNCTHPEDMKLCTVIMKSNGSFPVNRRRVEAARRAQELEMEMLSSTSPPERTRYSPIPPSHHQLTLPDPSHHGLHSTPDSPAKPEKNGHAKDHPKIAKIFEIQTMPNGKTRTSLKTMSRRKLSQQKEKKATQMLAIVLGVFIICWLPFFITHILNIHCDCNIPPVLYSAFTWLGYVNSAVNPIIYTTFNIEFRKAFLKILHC

The target in this assay is D(2) dopamine receptor (Homo sapiens) (UniProt P14416). Briefly: Dopamine D2 receptor (DRD2) small molecule antagonists, cell-based qHTS assay (AID 1963595). Particulars: HEK293-DRD2 cAMP HTRF antagonist mode; series mostly up to 92.4 µM. An excerpt:
National Center for Advancing Translational Sciences [NCATS]
Division of Preclinical Innovation [DPI]
U.S. Environmental Protection Agency [EPA]
National Institutes of Environmental Health Sciences [NIEHS]
National Toxicology Program [NTP]
U.S. Food and Drug Administration [FDA]
DRD2 is the D2 subtype of the dopamine receptor, which is coupled to Gi subtype of G protein-coupled receptor. This G protein-coupled receptor inhibits adenylyl cyclase activity. The DRD2-HEK293 cell line stably expressing D2 dopamine receptor can be used for screening agonists and antagonists of interactions between D2 and its ligands. The Hek293-DRD2 cAMP assay is based on HTRF technology. It measures changes of cAMP accumulation in response to Gi coupled GPCR activation or inhibition.
Tox21 Assay Protocol Summary:
DRD2-Hek293 cells were dispensed at 600 cells/3uL/well in 1536-well white plates using a Multidrop Dispenser. After the assay plates were incubated at a 37 C/5% CO2 incubator for 24 h, 1 uL of Ro20-1724 at final concentration of 0.1 mM was transferred to the assay plate by a Flying Reagent Dispenser. Following Ro20-1724 addition, 23 nL of compound dissolved in DMSO, positive controls or DMSO only was added to the assay plates via Wako pintool station. The assay plates were incubated at room temperature for 10 min. Next, 1 uL of mixture of NKH477 (final concentration at 200 nM) and quinpirole (final concentration at 12 nM) was added into the plates. After the assay plates were incubated at room temperature for an additional 30 min, 2.5 ul/well of cAMP-d2 and 2.5 ul/well of anti-cAMP-cryptate were added respectively into the assay plates using a Flying Reagent Dispenser. The plates were incubated at room temperature for 1 h. The fluorescence intensity in the plates was measured at 340 nm excitation and 665 & 620 nm emission by an Envision plate reader.
As for `Oc1ccccc1O`, the Potency result is “inactive”.

For `CCCCCCCCCCCC(=O)OCC(C)OC(=O)CCCCC(=O)O` (stereo not given), the Potency entry is “inactive”.

For the compound `O=C(Nc1ccc(Cl)cc1)Nc1ccc(Cl)c(Cl)c1`, the Potency is 48.6 µM (active) and inactive.

With `O=S(=O)(O)c1ccc2c(N=Nc3ccc(S(=O)(=O)O)c4ccccc34)c(O)c(S(=O)(=O)O)cc2c1`, the activity change, negative = inhibition is 0.317% [at 8.38 µM] (inactive).

`Cc1ccc2c(c1)OCC(=O)CO2`: the Potency result was “inactive”.

Regarding `Oc1ccc2c(c1)OC[C@@H](N1CCC(O)(c3ccc(F)cc3)CC1)[C@H]2O`, the Potency result is “inactive”.

Take `COc1ccc(C(=O)c2cccc(O)c2)c(OC)c1`: the Potency entry was “inactive”.

For the compound `NC(=S)Nc1cccc2ccccc12`, the activity change, negative = inhibition was -0.294% [at 8.38 µM] (inactive).

In the case of `N[C@@H](Cc1c[nH]c2ccc(O)cc12)C(=O)O`, the Potency entry is “inactive”.

As for `CCOC(=O)O[C@]1(C(=O)OCCl)CC[C@H]2[C@@H]3CCC4=CC(=O)C=C[C@]4(C)[C@H]3[C@@H](O)C[C@@]21C`, the Potency entry is “inactive”.

As for `CC(CO)c1ccccc1` (stereo not given), the Potency result is “inactive”.

Take `Cc1ccc(C(=O)Nc2ccc(S(=O)(=O)O)c3cc(S(=O)(=O)O)cc(S(=O)(=O)O)c23)cc1NC(=O)c1cccc(NC(=O)Nc2cccc(C(=O)Nc3cc(C(=O)Nc4ccc(S(=O)(=O)O)c5cc(S(=O)(=O)O)cc(S(=O)(=O)O)c45)ccc3C)c2)c1`: the Potency entry was “inactive”.

Take `C=C(C)C(=O)OCCC(C)OC(=O)C(=C)C` (stereo not given): the Potency result was “inactive”.

`Oc1cccc2ccccc12`: the Potency entry was “inactive”.

As for `N#CC1(O)CCCCC1`, the Potency entry is “inactive”.

`CC1(C)C(O)C(C)(C)C1O` (stereo not given): the Potency entry was “inactive”.

`CCC(C)=O`: the Potency entry is “inactive”.

As to `O=S(=O)(Oc1ccc(Cl)cc1Cl)c1ccccc1`, the Potency entry was “inactive”.

With `CCCCN(CCO)CCO`, the Potency result is “inactive”.

With `CCCCCCCO`, the Potency result was “inactive”.

Take `COCC(O)CO` (stereo not given): the Potency result is “inactive”.

As for `NS(=O)(=O)c1ccccc1Cl`, the Potency entry is “inactive”.

`Cc1ccc(S(=O)(=O)NC(=O)NC2CCCCCCC2)cc1`: the Potency result is “inactive”.

With `NS(=O)(=O)c1cc2c(cc1C(F)(F)F)NC(Cc1ccccc1)NS2(=O)=O` (stereo not given), the Potency entry is “inactive”.

Turning to `COC(OC)C(C)c1ccccc1` (stereo not given), the Potency entry is “inactive”.

On to `CC(C)CCO`, for which the Potency result was “inactive”.

On to `CCCCC/C=C/C=C/C=O`, for which the Potency entry is “inactive”.

On to `NCCc1ccc(O)c(O)c1`, for which the Potency result was “inactive”.

`C=CC(=O)OCC(CO)(COC(=O)C=C)COC(=O)C=C`: the Potency was 54.6 µM (active) and 21.7 µM (active).

Take `O=C(O)CCC(=O)Nc1ccc(S(=O)(=O)Nc2nccs2)cc1`: the Potency result was “inactive”.

Regarding `N[C@@H](CSSC[C@H](N)C(=O)O)C(=O)O`, the activity change, negative = inhibition was 5.54% [at 0.348 µM] (inactive).

As for `BrC1CCC(Br)C(Br)CCC(Br)C(Br)CCC1Br` (stereo not given), the Potency result was “inactive”.

As for `COc1ccc(Br)c(C)c1`, the Potency entry is “inactive”.

Regarding `COc1cc(C(=S)N2CCOCC2)ccc1O`, the Potency result is “inactive”.

As to `Cc1ncc(CSSCc2cnc(C)c(O)c2CO)c(CO)c1O`, the Potency entry was “inactive”.

`O=C(O[C@@H]1Cc2c(O)cc(O)cc2O[C@@H]1c1cc(O)c(O)c(O)c1)c1cc(O)c(O)c(O)c1`: the Potency entry is “inactive”.

Regarding `C=CCCCCCCCC`, the Potency entry is “inactive”.

As to `Clc1ccc2c(Cl)ccnc2c1`, the Potency result is “inactive”.

For `CC(C)(C)c1ccc(O)c(O)c1`, the Potency result was “inactive”.

On to `CCCN1CCCC[C@H]1C(=O)Nc1c(C)cccc1C`, for which the Potency entry is “inactive”.
